Most compounds without a hit are left out; they make up all but 3.5% or so of the library.
Hsp90 Hop PPI: changes Hsp90-Hop TPR2A binding signal, up or down | AlphaScreen TPR2A-His6 binding biotin-Hsp90 C-terminal peptide | Potency, µM (titrated, usually from 57 µM) | 71,000 tested, 0.44% active | AID 595; active = well fitted curve in either direction with a large enough effect; inconclusive = small, poorly fitted or top-dose-only effect, or another doubt
CRE-bla Fsk: CRE-bla signaling modulation under forskolin stimulation. CHO CRE-bla reporter (cAMP response element driving beta-lactamase), forskolin EC10, beta-lactamase ratio. Potency, µM (top dose mostly 38.2 µM), hits mostly activators. 71,000 tested, 2.5% active. AID 662; active = well fitted activation curve with a large enough effect in the signal ratio, with a control signal flat, not every such curve was filed as active; inconclusive = small, poorly fitted or top-dose-only effect, or effect the other way, or a change in a side signal; the % refers to the signal ratio
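AC50 values, positive or negative, reflect shifts in EC10 NKH 477-induced CRE-bla reporter activity in CHO cells. Incubation lasted 3 h at 37 °C before CCF4 substrate (2 h, room temperature) and ratiometric 460/530 nm reading.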
IkB sig inh: IkB pathway inhibition in ABC-DLBCL cells; Potency, µM (series often up to 57.1 µM); ABC-DLBCL IkBa-CBG/CBR dual luciferase ratio, 4 h; response scale: scaled: untreated 0%, proteasome inhibitor 100%; AID 445; 110,000 tested, 0.04% active; active = well fitted curve in the direction sought with a large enough effect in the signal ratio, not every such curve was filed as active; inconclusive = small, poorly fitted or top-dose-only effect, or a change in a side signal; the % refers to the signal ratio;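 also: the direction sought is a rising ratio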
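Luminescence ratio of IκBα-fused green versus native red beetle luciferase in OCI-Ly3 cells, 4 h post-doxycycline with compound; red signal alone, scaled from basal (0%) to zero light (-100%), flagged nonspecific or cytotoxic effects.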
HEK293 cAMP ctrl: counter-screen for TSHR agonists: cAMP increase in parental HEK293. 73,000 tested, 2.5% active. parental HEK293 CNG cAMP sensor, membrane potential fluorescence. Potency, µM (doses to about 57.1 µM), actives largely listed as activators. AID 938; active = well fitted activation curve with a large enough effect; inconclusive = small, poorly fitted or top-dose-only effect; inactive = no such curve, though single readings can be large or run the other way; also: nearly all actives have a fitted effect of over 55% in size
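Counterscreen for endogenous-receptor signalling: CNG-channel HEK 293 cells report cAMP rise by membrane depolarization. After 60 min dye equilibration with 100 uM RO 20-1724, compounds incubated 30 min before bottom-read fluorescence at 590 nm.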
TSHR agonist: activates the human thyroid stimulating hormone receptor. Potency, µM (doses to about 57.1 µM), actives largely listed as activators. HEK293-CNG-TSHR cells (CNG channel as cAMP sensor), membrane potential dye, cAMP. AID 926. 73,000 tested, 0.48% active. P16473; active = well fitted activation curve with a large enough effect in the main read-out, with a control signal flat, not every such curve was filed as active; inconclusive = small, poorly fitted or top-dose-only effect, or a change in a side signal; inactive = no such curve, though single readings can be large or run the other way; reference of the percent scale not stated here;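 also: the control signal comes from parental cells without the receptor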
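cAMP rise detected as CNG-channel membrane depolarization by fluorescent dye (emission 590 nm), 30 min after compound, following 60 min dye loading containing 100 uM RO 20-1724 at room temperature. Cells: TSHR/CNG HEK 293, with parental CNG HEK 293 as control.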
Numbers stand for hits; i = inactive; ? = inconclusive; nt = no result given; [ ] = another dose, or the depositor's remark.

SMILES | Hsp90 Hop PPI | CRE-bla Fsk | IkB sig inh | HEK293 cAMP ctrl | TSHR agonist
COC(=O)[C@@]1(Cc2ccc(F)cc2)[C@H]2c3cc(C(=O)N(C)C)n(Cc4cccc5ccccc45)c3C[C@H]2CN1C(=O)c1ccccc1 | i | i | nt | 15.8µM | ?
CCOC(=O)c1[nH]c(C)c(C(=O)c2cc(F)ccc2F)c1C | i | 13µM | i | i | 32µM
CCOC(=O)c1[nH]cnc1C(=O)O | 25.1µM | i | i | i | i
COc1ccc(-c2nc3cnc(N(C)C)nc3n(CCc3ccccc3)c2=O)cc1 | 0.63µM | ? | i[11.4 µM] | i | i
O=S(=O)(NCCNC/C=C\c1ccc(Br)cc1)c1cccc2cnccc12 | i | ? | i | i | i
CCOC(=O)c1[nH]cnc1C(=O)Nc1ccccn1 | i | ? | i | i | i
COc1ccc(CCNc2oc(COc3ccccc3F)nc2C#N)cc1 | i | ? | ? | 20µM | ?
Cc1occc1-c1nnc(SCC(=O)Nc2ccc(F)cc2)n1Cc1ccccc1 | i | i | ? | ? | ?
Cc1cc(=O)oc2c(C)c(OCC(=O)N(C)C)ccc12 | i | i | i | i | i
CCOc1ccccc1C(=O)Nc1cc(OC)ccc1OC | nt | nt | nt | 25µM | ?
CCC1Oc2ccc(C)cc2N(CC(=O)NCc2cccc(OC)c2)C1=O (stereo not drawn) | i | i | i | 12.6µM | ?
O=C(Nc1cc(C(F)(F)F)ccc1N1CCCCC1)c1ccco1 | i | i | i | ? | ?
CCN(CC)c1nc2cc(OC)ccc2cc1C#N | 25.1µM | 12.6µM | i | i | i
c1ccc2c(c1)ncn2Cc1nnc2sc(-c3ccc4c(c3)OCO4)nn12 | i | 12.6µM | i | ? | ?
Cc1cc(Nc2cccc(C(F)(F)F)c2)n2nc(C)nc2n1 | i | ? | i | i | i
Cn1c(=O)c2c(nc(N3CCNCC3)n2Cc2cccc3ccccc23)n(C)c1=O | i | i | i | i | i
Cc1occc1-c1nnc(SCC(=O)Nc2ccccc2-c2ccccc2)n1C | i | i | i | i | i
CO[C@H]1COC(=O)CCC[C@H](C)[C@@H](OC)COC(=O)C/C=C\[C@@H]1C | nt | nt | nt | i[11.4 µM] | i[11.4 µM]
CCNC(=O)CSc1nc2cc(OC)c(OC)cc2c(=O)n1CCC1=CCCCC1 | i | i | i | i | i
C=C[C@@]1(C)CC(=O)[C@@]2(O)[C@@]3(C)[C@@H](O)CCC(C)(C)[C@@H]3[C@H](OC(=O)CCN(C)C)[C@H](OC(C)=O)[C@@]2(C)O1 | ? | 0.05µM | i | 0.13µM | ?
Clc1ccc(-c2nnc(-c3ccccc3)o2)c(Cl)c1 | ? | i | ? | 31.6µM | ?
CN(C)c1cc(NC(=O)CN2CCOCC2)c2ccccc2n1 | i[2.3 µM] | i | i | 20µM | ?
Cc1ccc(B(O)O)cc1 | nt | nt | nt | i | i
COc1cc(-c2nnc3sc(Cc4ccc(Cl)cc4)nn23)cc(OC)c1OC | i | 2.5µM | i | ? | ?
COc1cccc(/C=N/n2cnnc2)c1OCc1ccccc1 | i | i | i | i | i
SMILES | Hsp90 Hop PPI | CRE-bla Fsk | IkB sig inh | HEK293 cAMP ctrl | TSHR agonist
CCOC(=O)c1cc(C)n(CCc2ccccc2)c1C | i | i | i | 25µM | ?
Cc1cc(C)c2[nH]c(=O)c(CN(Cc3ccco3)C(=O)C3CCCO3)cc2c1 (stereo not drawn) | i | i | i | i | i
Nc1nc(Cc2ccccc2)nc(Cc2ccccc2)c1-c1ccccc1 | i[11 µM] | i[7.6 µM] | i[11.4 µM] | i[11.4 µM] | i[11.4 µM]
COc1ccccc1C(c1nnnn1CCc1ccccc1)N1CCN(c2ccccc2)CC1 (stereo not drawn) | i | i | i | ? | ?
CSc1nnc2c3ccccc3n(Cc3ccccc3)c2n1 | i | ? | i | 20µM | ?
CCc1ccc2nc(N(Cc3cccnc3)C(=O)c3cccs3)sc2c1 | nt | nt | i | nt | nt
N#CCCn1c(=O)c(-c2ccccc2)nc2cnc(N3CCOCC3)nc21 | i | 4µM | i[11.4 µM] | i | i
COc1cc(-c2nnc3sc(Cc4ccccc4)nn23)cc(OC)c1OC | i | 10µM | i | i | i
O=C(CSc1nnc(-c2ccco2)n1Cc1ccccc1)c1ccc(F)cc1 | i | i | ? | 25µM | ?
CCn1c(SCC(=O)NCCOC)nc2sc(C)c(C)c2c1=O | i | 10µM | i | i | i
c1ccc(-c2cc3c(nn2)CCc2nonc2-3)cc1 | ? | i | i | ? | ?
CCCn1c(=O)c(C(=O)NCc2ccncc2)c(O)c2ccccc21 | i | i | i | ? | ?
NC(=O)C1(c2ccccc2)CCOCC1 | i | i | i | i | i

Screening results: PubChem BioAssay, National Center for Advancing Translational Sciences (NCATS)
